Nrf2 block: Nrf2 qHTS screen for inhibitors; A549 ARE-Fluc reporter, luciferase luminescence, 18-24 h; 2.1% of 360,000 active; Potency, µM (doses to about 46 µM), inactives show at the highest dose activity change, negative = inhibition, hits mostly inhibitors; also: % is scaled to controls: 0 for no effect and ±100 for the full control effect; nearly all actives have a fitted effect of over 60% in size
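A549 ARE_Fluc cells (5000/well, 5% FBS OPTI-MEM) pre-incubated 2 h, then treated with compounds 18-24 h at 37C/5% CO2 in concentration-response. CellTiter-Fluor viability read first; BugLite luciferase luminescence after 15 min at room temperature gives Nrf2 activity.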
TGFb inhibitor: qHTS for Inhibitors of TGF-b. HepG2 CAGA-GFP TGF-b/SMAD3 reporter, GFP fluorescence, 18 h; TGF-beta stimulated, 500 pg/mL final. Potency, µM (doses to about 46.1 µM), for the others: at the highest dose activity, negative = inhibition, hits mostly inhibitors. 1.2% of 410,000 active; also: % is scaled to controls: 0 for no effect and ±100 for the full control effect; nearly all actives have a fitted effect of over 65% in size
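Read-out: total well GFP (ex488/em500-530) summed from mean per-cell fluorescence. Cells: HEPG2 CAGA-GFP, 1% FBS DMEM, 18 h at 37 degrees C with 500 pg/mL final TGF-beta. Unstimulated wells served as the full-inhibition control; stimulated DMSO wells = 0%.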
Nrf2 ARE act: qHTS of Nrf2 Activators | 0.31% of 410,000 active | AREc32 ARE-luciferase reporter (MCF7-derived line), luminescence, 24 h | Potency, µM (series often up to 46.1 µM), for inactives: at the highest dose activation, actives largely listed as activators; also: % of control where 0% means no effect; nearly all actives have a fitted effect of over 65% in size
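Quantitative high-throughput format: AREc32 reporter cells, 1000 per well, received compound by pin transfer and were incubated 24 hr at 37 deg C, 5% CO2, before Steady-Glo luminescence detection.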
HepG2 tox-1: qHTS for Inhibitors of TGF-b: Cytotox Counterscreen | HepG2 CAGA-GFP viability, ATP luminescence, 18 h | Potency, µM (highest dose often 46.1 µM), for inactives: at the highest dose activity change, negative = cytotoxicity, most hits filed as cytotoxic | 0.76% of 410,000 active | AID 588856, 2011
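HepG2 CAGA-GFP cells (1000/well, DMEM with 1% FBS) received compound, then TGF-beta at 500 pg/mL final, and were incubated 18 hours at 37 degrees C. Viability was read by CellTiter-Glo luminescence. Media-only wells were set as complete cell-killing and DMSO as no toxicity.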
A549 tox: Nrf2 qHTS screen for inhibitors: counterscreen for cytotoxicity; 0.16% of 390,000 active; A549 ARE-Fluc cells, CellTiter-Fluor viability, 18-24 h; Potency, µM (series often up to 46 µM), inactives show at the highest dose activity change, negative = cytotoxicity, most hits filed as inhibitors; AID 504648, 2011; also: % is scaled to controls: 0 for no effect and ±100 for the full control effect
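A549 ARE-Fluc cells in 5% FBS OPTI-MEM, 5000 cells/well, rested 2 h then exposed to compounds in concentration-response for 18-24 h at 37 °C. Viability by CellTiter-Fluor fluorescence (Ex 405/Em 525) after 30 min; luciferase luminescence (BugLite, 15 min, RT) read afterwards.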
TGFb CAGA inh: qHTS for Inhibitors of TGF-b: Confirmation of Cherry Picks; 63% of 1,600 active; shares compounds with TGFb inhibitor; Potency, µM (top dose mostly 46.1 µM), inactives show at the top dose activity, negative = inhibition, actives largely listed as inhibitors; AID 720534, 2013; HepG2 CAGA-GFP TGF-b reporter, GFP fluorescence, 18 h; cells stimulated with TGF-beta, 500 pg/mL; also: % is scaled to controls: 0 for no effect and ±100 for the full control effect; nearly all actives have a fitted effect of over 65% in size
HepG2 tox-2: qHTS for Inhibitors of TGF-b: Cytotox Counterscreen for Cherry Picks | shares compounds with TGFb inhibitor | HepG2 CAGA-GFP viability, ATP luminescence, 18 h; cells stimulated with TGF-beta, 500 pg/mL | Potency, µM (highest dose often 46.1 µM), without a hit: top-dose activity, negative = cytotoxicity, actives largely listed as inhibitors | 27% of 1,600 active | AID 720535, 2013; also: % is scaled to controls: 0 for no effect and ±100 for the full control effect; nearly all actives have a fitted effect of over 70% in size
TGFb CCL64 inh: qHTS for Inhibitors of TGF-b: CCL64 Cells Orthogonal Assay for Cherry Picks. CCL64 CAGA-GFP reporter, TGF-b stimulated, GFP fluorescence, 18 h. AID 720536, 2013. 41% of 1,600 active. shares compounds with TGFb inhibitor. Potency, µM (highest dose often 46.1 µM), for the others: top-dose activity, negative = inhibition, usual class: inhibitors; also: nearly all actives have a fitted effect of over 65% in size
COP TGFb inh: qHTS for Inhibitors of TGF-b: Hit Validation in HepG2 Cells using COP promoter; shares compounds with TGFb inhibitor; HepG2 COP-GFP TGF-b reporter, GFP fluorescence, 18 h; cells stimulated by added recombinant TGF-beta; Potency, µM (highest dose often 46.1 µM), for the others: top-dose activity, negative = inhibition, usual class: inhibitors; 3% of 1,600 active; AID 720537, 2013; also: nearly all actives have a fitted effect of over 70% in size
* hit, by the source's call; i = inactive; ? = inconclusive; · = not tested or not shown; ! = not confirmed by another sample. This is a sample that favours compounds with a hit; in the whole collection about 3.6% have one here. Calls follow the shape of the dose curve; as a rule, active = well fitted curve in the direction sought with a large enough effect; inconclusive = small, poorly fitted or top-dose-only effect, or another doubt; inactive = no such curve, though single readings can be large; an effect the other way counts as inactive or inconclusive. Potency is read from the fitted curve at half-maximal effect.

SMILES | Nrf2 block | TGFb inhibitor | Nrf2 ARE act | HepG2 tox-1 | A549 tox | TGFb CAGA inh | HepG2 tox-2 | TGFb CCL64 inh | COP TGFb inh
COc1ccc(NC(=O)Cn2nnc(C(=O)Nc3ccc(C)c(F)c3)c2N)cc1Cl | ? | -20% | 5% | -2% | 3% | · | · | · | ·
COc1ccc(CNC(=O)c2c(C)oc3c2C(=O)c2ccccc2C3=O)cc1 | 4.1µM* | 1µM* | -5% | 0.89µM* | 4.6µM* | 0.65µM* | 1µM* | 5.2µM* | 2.1µM*
Cc1cccc(C)c1N1CCN(C(=O)c2ccc3c(c2)OCO3)CC1 | 0% | -15% | 2% | -23% | 5% | · | · | · | ·
COc1cccc(NC(=O)Cn2c(=O)n(-c3ccccc3)c(=O)c3oc4ccccc4c32)c1 | 10% | -5% | 0% | -14% | ? | · | · | · | ·
C=C[C@@H](C)N(Cc1ccc(OC)cc1)S(=O)(=O)N(Cc1ccccc1)[C@H](C=C)C(C)C | -11% | 0% | 0% | -32% | -1% | · | · | · | ·
O=C(Nc1ccc(S(=O)(=O)N2CCOCC2)cc1)c1ccc([N+](=O)[O-])s1 | -5% | 4.5µM* | ? | -21% | -10% | 1.6µM* | 5.2µM* | -17% | 29%
Cc1ccccc1NC(=O)Cn1c(=O)sc2ccccc21 | ? | 3% | 0% | -7% | 3% | · | · | · | ·
CCOC(=O)c1ccc(-n2cccc2/C=C2\NC(=O)NC2=O)cc1 | 11% | -4% | 4% | -14% | 0% | · | · | · | ·
OCCNCc1cc(Br)ccc1OCc1ccc(Cl)cc1 | ? | ? | 4% | -51% | -15% | · | · | · | ·
CCCNC(=O)c1ccccc1NC(=O)COc1ccc(OC)cc1 | 0% | 10% | 2% | 15% | 0% | · | · | · | ·
COc1ccc(NC(=O)CSC2=C(C#N)C(c3ccco3)C(C(=O)Nc3nc4ccccc4s3)=C(C)N2)cc1 (centres undefined) | ? | -26% | 1% | -4% | ? | · | · | · | ·
O=C(CCNc1ccc(Cl)cc1)c1cccs1 | 23% | -17% | ? | -14% | -1% | · | · | · | ·
CC(/C=C1\SC(=S)N(NC(=O)c2ccc(O)cc2)C1=O)=C\c1ccccc1 | -13% | 5% | 11% | -16% | -17% | · | · | · | ·
CC(C)(CNc1ccc([N+](=O)[O-])cc1C#N)N1CCOCC1 | -5% | 1% | 0% | -15% | -17% | · | · | · | ·
Cc1ccc(-c2ccc3c(c2)O[C@H](CN(C)C(=O)Nc2ccc(C(F)(F)F)cc2)[C@H](C)CN([C@H](C)CO)S3(=O)=O)cc1 | · | 22µM* | 1% | -14% | · | 18µM* | ? | ? | 47%
CC(C)C[C@H]1CNC(=S)N1C[C@H]1CCCN1C[C@H](Cc1ccccc1)N1C[C@H](Cc2ccc(O)cc2)N(CC2CCCCCC2)C1=S | · | 10µM* | 0% | -21% | · | 18µM* | ? | ? | 35%
CC1=C(C(=O)N(C(C)C)C(C)C)CC(CC(=O)NC(c2ccccc2)c2ccccc2)C(=O)N1Cc1ccc(C(C)(C)C)cc1 (centres undefined) | · | 18µM* | 0% | 2% | · | 9.2µM* | -27% | ? | 9%
C=CCNC(=S)N/N=C(\C)c1ccccn1 | 0.58µM* | 2.8µM* | ? | -26% | ? | 10µM* | ? | 1.3µM* | -4%
CC(NC1=CC(=O)c2cccnc2C1=O)C(O)c1ccccc1 (centres undefined) | ? | 5µM* | ? | 5µM* | ? | 5.8µM* | 5.2µM* | ? | 13µM*
C[C@H](CO)N1C[C@H](C)[C@@H](CN(C)C(=O)Nc2ccc(C(F)(F)F)cc2)Oc2ccc(NS(=O)(=O)c3ccccc3)cc2C1=O | 28% | 6.3µM* | 2% | -16% | 1% | ? | 1% | ? | 1%
Cc1ccc(-c2cc3nc(C)cc(C)n3n2)cc1 | ? | -16% | ? | -17% | -1% | · | · | · | ·
CCOC(=O)C1=C[C@@H](C(C)(C)C)N(S(=O)(=O)c2ccc([N+](=O)[O-])cc2)[C@H]1c1ccccc1 | · | ? | 4% | -15% | · | ? | -3% | ? | -1%
CCCC[C@H]1COCCS(=O)(=O)N1Cc1ccc(Br)cc1 | -25% | 10µM*! | 0% | 0% | 3% | ? | -17% | ? | 16%
CCOC(=O)CN1C(=O)S/C(=C/c2cc(C)n(-c3ccccn3)c2C)C1=O | 22% | 11% | 2% | -1% | -4% | · | · | · | ·
OC[C@@H]1CN(Cc2ccc(-c3ccccc3)cc2)C[C@H](n2cnc3c(NC4CCC4)ncnc32)O1 | · | ? | 0% | -19% | · | · | · | · | ·
SMILES | Nrf2 block | TGFb inhibitor | Nrf2 ARE act | HepG2 tox-1 | A549 tox | TGFb CAGA inh | HepG2 tox-2 | TGFb CCL64 inh | COP TGFb inh
O=C(c1ccco1)N1CCN(C(=O)C2CCCc3c2[nH]c2ccc(Cl)cc32)CC1 (centres undefined) | ? | 1µM* | -1% | -34% | -6% | ? | ? | ? | 10%
COc1ccc(-c2nc3c4ccccc4ccn3c2Cc2ccc(C)cc2)cc1OC | · | 13µM* | 5% | -13% | · | 26µM* | -17% | 18µM* | 15%
Cc1cc2nn(-c3ccc(Cl)cc3)nc2cc1N | ? | 0.79µM* | 14% | -37% | 8% | 6.5µM* | 2.6µM* | 6% | 40%
COc1ccc(C(=O)NN(C)c2nc(C(F)(F)F)nc3ccccc23)cc1 | ? | ? | 0% | -23% | ? | ? | -16% | ? | -15%
O=S(=O)(NCCOc1ccccc1Cl)c1ccc2oc3ccccc3c2c1 | 0% | 16µM* | 0% | -29% | 0% | 18µM* | ? | ? | 88%
CC(=O)Nc1ccc(NC(=O)c2ccc(NS(=O)(=O)c3cc(C(C)(C)C)cc(C)c3C)cc2)cc1 | ? | -16% | 3% | -31% | -19% | · | · | · | ·
CC(C)N1C[C@@]23C=C[C@@H](O2)C(C(=O)OCc2ccccc2)[C@H]3C1=O (some centres undefined) | 12% | 10% | 0% | -7% | 0% | · | · | · | ·
